Calls of active or inactive are those of the source. Rule for the calls: active = hit-call score of the fitted dose curve at least 0.9, where 1 is the maximum; inactive = score below 0.9.
Test: ATG_E_Box_CIS: Attagene CIS-FACTORIAL HepG2 Assay for human Enhancer Box (E-box) (AID 2282936)
Conditions: HepG2 E-box cis-reporter transcription, actives raise or lower the signal
Method in brief: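 HepG2 cells transiently transfected with multiplexed cis-element reporter units, dosed 24 h; reporter mRNA quantified by RT-PCR, 6-FAM labelling, HpaI digestion and capillary electrophoresis. E-box (USF1) signal fitted bidirectionally vs DMSO.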

outcome, inactive:
S=c1[nH]c2ccccc2s1
Cc1cn([C@H]2C=C[C@@H](CO)O2)c(=O)[nH]c1=O
C#CC(O)C(CC)CCCC (configuration not stated)
CCOCCOCCO
NCCOCCOCCN
Cc1occc(=O)c1O
CCCCC(CC)CO (configuration not stated)
CCCC[C@H]1CN(CC2CCOCC2)C(=O)OC12CCN(C1(C)CCN(C(=O)c3c(C)ncnc3C)CC1)CC2
C/C=C/C=C/C(=O)O
CCCCC(CC)COC(=O)CCCCCCCC(=O)OCC(CC)CCCC (configuration not stated)
O=C(O)c1cccnc1
O=C1O[C@H]([C@H](O)CO)C(O)=C1O
Cc1ccc(-c2cc(C(F)(F)F)nn2-c2ccc(S(N)(=O)=O)cc2)cc1
CCCC(=O)O
O=NO
c1ccc2occc2c1
CC(=O)CC(c1ccccc1)c1c(O)c2ccccc2oc1=O (configuration not stated)
O=C(Oc1ccccc1)c1cccc(C(=O)Oc2ccccc2)c1
Cn1cnc2c1c(=O)[nH]c(=O)n2C
O=C(O)CN(CC(=O)O)CC(=O)O
COc1ccc(C(=O)Nc2nc3ccccc3c(NCc3ccccc3)c2C#N)cc1
C/C=C/c1ccc(OC)cc1
CCCCCCC(C=O)=Cc1ccccc1
CCC(C)N(C)C(=O)c1cc2ccccc2c(-c2ccccc2Cl)n1 (configuration not stated)
O=C(O)c1[nH]n(-c2ccc(S(=O)(=O)O)cc2)c(=O)c1N=Nc1ccc(S(=O)(=O)O)cc1
Cc1ccc(C(C)(C)C)c(O)c1
O=Cc1ccccc1C=O
COC(=O)CCC(=O)OC

AC50, active:
CN(C)C(=O)NC1(c2ccccc2)CCN(CC[C@@]2(c3ccc(F)c(F)c3)CN(C(=O)c3ccccc3)CCO2)CC1 162 µM

Test: ATG_M_61_CIS: Attagene CIS-FACTORIAL HepG2 Assay for M61 Transcription Factor (Internal Marker) (AID 2282937)
Conditions: HepG2 Attagene CIS-FACTORIAL M61 internal marker reporter; actives raise or lower the signal
Method in brief: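 Background-control endpoint: HepG2 cells with cis-regulated reporter constructs, 24 h exposure, reporter mRNA detected via fluorescent primer extension and capillary electrophoresis; values from bidirectional fitting with DMSO baseline.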

outcome, inactive:
S=c1[nH]c2ccccc2s1
Cc1cn([C@H]2C=C[C@@H](CO)O2)c(=O)[nH]c1=O
C#CC(O)C(CC)CCCC (configuration not stated)
CCOCCOCCO
NCCOCCOCCN
Cc1occc(=O)c1O
CCCCC(CC)CO (configuration not stated)
CCCC[C@H]1CN(CC2CCOCC2)C(=O)OC12CCN(C1(C)CCN(C(=O)c3c(C)ncnc3C)CC1)CC2
C/C=C/C=C/C(=O)O
CCCCC(CC)COC(=O)CCCCCCCC(=O)OCC(CC)CCCC (configuration not stated)
O=C(O)c1cccnc1
O=C1O[C@H]([C@H](O)CO)C(O)=C1O
Cc1ccc(-c2cc(C(F)(F)F)nn2-c2ccc(S(N)(=O)=O)cc2)cc1
CCCC(=O)O
O=NO
c1ccc2occc2c1
CC(=O)CC(c1ccccc1)c1c(O)c2ccccc2oc1=O (configuration not stated)
CN(C)C(=O)NC1(c2ccccc2)CCN(CC[C@@]2(c3ccc(F)c(F)c3)CN(C(=O)c3ccccc3)CCO2)CC1
O=C(Oc1ccccc1)c1cccc(C(=O)Oc2ccccc2)c1
Cn1cnc2c1c(=O)[nH]c(=O)n2C
O=C(O)CN(CC(=O)O)CC(=O)O
COc1ccc(C(=O)Nc2nc3ccccc3c(NCc3ccccc3)c2C#N)cc1
C/C=C/c1ccc(OC)cc1
CCCCCCC(C=O)=Cc1ccccc1
CCC(C)N(C)C(=O)c1cc2ccccc2c(-c2ccccc2Cl)n1 (configuration not stated)
O=C(O)c1[nH]n(-c2ccc(S(=O)(=O)O)cc2)c(=O)c1N=Nc1ccc(S(=O)(=O)O)cc1
Cc1ccc(C(C)(C)C)c(O)c1
O=Cc1ccccc1C=O
COC(=O)CCC(=O)OC

Test: ATG_M_19_CIS: Attagene CIS-FACTORIAL HepG2 Assay for M19 Transcription Factor (Internal Marker) (AID 2282939)
Conditions: HepG2 Attagene CIS-FACTORIAL M19 internal marker reporter; actives raise or lower the signal
Method in brief: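 Background-control endpoint from a multiplexed HepG2 reporter panel. Cells carrying cis-regulated reporter constructs are treated 24 h, then reporter transcripts are amplified, fluorescently labelled and sized by capillary electrophoresis. DMSO defines baseline.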

outcome, inactive:
C#CC(O)C(CC)CCCC (configuration not stated)
CCOCCOCCO
NCCOCCOCCN
CCCCC(CC)CO (configuration not stated)
O=NO
c1ccc2occc2c1
CN(C)C(=O)NC1(c2ccccc2)CCN(CC[C@@]2(c3ccc(F)c(F)c3)CN(C(=O)c3ccccc3)CCO2)CC1
O=C(O)CN(CC(=O)O)CC(=O)O
Cc1ccc(C(C)(C)C)c(O)c1
O=Cc1ccccc1C=O

Test: ATG_ERE_CIS: Attagene CIS-FACTORIAL HepG2 Assay for Estrogen Response Element (ERE) (AID 2282940)
Conditions: HepG2 ERE cis-reporter, Attagene RNA transcript; actives raise or lower the signal
Method in brief: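 Cells used were human hepatoma HepG2, transfected with multiple reporter transcription units under cis-regulatory promoters. Reporter mRNA, read 24 h post-dosing via fluorescent RT-PCR products on capillary electrophoresis, was fitted bidirectionally relative to DMSO.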

outcome, inactive:
Cc1ccc(-c2cc(C(F)(F)F)nn2-c2ccc(S(N)(=O)=O)cc2)cc1
c1ccc2occc2c1
O=C(O)CN(CC(=O)O)CC(=O)O
CCC(C)N(C)C(=O)c1cc2ccccc2c(-c2ccccc2Cl)n1 (configuration not stated)
O=C(O)c1[nH]n(-c2ccc(S(=O)(=O)O)cc2)c(=O)c1N=Nc1ccc(S(=O)(=O)O)cc1
O=Cc1ccccc1C=O
COC(=O)CCC(=O)OC

AC50, active:
COc1ccc(C(=O)Nc2nc3ccccc3c(NCc3ccccc3)c2C#N)cc1 1.46 µM
Cc1ccc(C(C)(C)C)c(O)c1 25.1 µM
